Experimental findings from PMC11006913 are described below.

Holding throughout (assay): PBM; 200 nM protein, PBS
Holding throughout (conditions): dsDNA, one strand shown

In experiment [1] the target is HESX1 (Homo sapiens, UniProt Q9UBX0 95-180, R165K).
In experiment [2] the target is HOXB4 (Homo sapiens, UniProt P17483 148-234).
Experiment [3] deals with HESX1 (Homo sapiens, UniProt Q9UBX0 95-180).
The target in experiment [4] is HOXB4 (Homo sapiens, UniProt P17483 148-234, V174I).
For experiment [5], the target named is PROP1 (Homo sapiens, UniProt O75360 56-141).
For experiment [6], the target named is HESX1 (Homo sapiens, UniProt Q9UBX0 95-180, R109Q).
Experiment [7] addresses PROP1 (Homo sapiens, UniProt O75360 56-141, R99H).
Experiment [8] addresses HESX1 (Homo sapiens, UniProt Q9UBX0 95-180, P111T).
The target of experiment [9] is PROP1 (Homo sapiens, UniProt O75360 56-141, F88S).
Experiment [10] concerns the target HESX1 (Homo sapiens, UniProt Q9UBX0 95-180, F115L).
Experiment [11] deals with ALX1 (Homo sapiens, UniProt Q15699 118-204, L144V).
Experiment [12] has as its target ALX1 (Homo sapiens, UniProt Q15699 118-204, L144R).
The target in experiment [13] is SHOX (Homo sapiens, UniProt O15266 103-189).
A further experiment has as its target HOXA4 (Homo sapiens, UniProt Q00056 201-287, R217L).
Experiment [14] has as its target ALX3 (Homo sapiens, UniProt O95076 139-225, N203Q).
Experiment [15] deals with SHOX (Homo sapiens, UniProt O15266 103-189, R173C).
For experiment [16], the target named is ALX3 (Homo sapiens, UniProt O95076 139-225).
In experiment [17] the target is ALX3 (Homo sapiens, UniProt O95076 139-225, L168Q).
Experiment [18] deals with ALX3 (Homo sapiens, UniProt O95076 139-225, L168V).
In experiment [19] the target is ALX3 (Homo sapiens, UniProt O95076 139-225, N203S).
Sequence of ALX3 (Homo sapiens, UniProt O95076 139-225, N203S) (O95076 139-225 N203S): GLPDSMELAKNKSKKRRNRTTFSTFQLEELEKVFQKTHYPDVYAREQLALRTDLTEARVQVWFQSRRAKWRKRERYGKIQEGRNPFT

Sequence of HESX1 (Homo sapiens, UniProt Q9UBX0 95-180) (Q9UBX0 95-180): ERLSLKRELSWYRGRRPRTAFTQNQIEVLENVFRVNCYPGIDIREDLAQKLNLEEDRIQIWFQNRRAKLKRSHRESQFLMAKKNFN
Sequence of HESX1 (Homo sapiens, UniProt Q9UBX0 95-180, P111T) (Q9UBX0 95-180 P111T): as the sequence (Q9UBX0 95-180) above, with P17T counted along it
Sequence of ALX3 (Homo sapiens, UniProt O95076 139-225, L168Q) (O95076 139-225 L168Q): as the sequence (O95076 139-225 N203S) above, with L30Q, S65N counted along it
Sequence of PROP1 (Homo sapiens, UniProt O75360 56-141) (O75360 56-141): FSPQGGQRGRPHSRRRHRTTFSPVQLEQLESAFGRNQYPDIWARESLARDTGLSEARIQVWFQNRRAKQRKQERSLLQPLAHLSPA
Sequence of PROP1 (Homo sapiens, UniProt O75360 56-141, F88S) (O75360 56-141 F88S): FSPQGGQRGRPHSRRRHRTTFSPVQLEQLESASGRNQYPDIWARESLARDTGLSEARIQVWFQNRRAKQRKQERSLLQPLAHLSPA
Sequence of PROP1 (Homo sapiens, UniProt O75360 56-141, R99H) (O75360 56-141 R99H): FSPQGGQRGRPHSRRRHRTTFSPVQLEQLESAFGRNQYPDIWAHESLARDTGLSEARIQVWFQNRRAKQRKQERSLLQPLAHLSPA
Sequence of ALX1 (Homo sapiens, UniProt Q15699 118-204, L144R) (Q15699 118-204 L144R): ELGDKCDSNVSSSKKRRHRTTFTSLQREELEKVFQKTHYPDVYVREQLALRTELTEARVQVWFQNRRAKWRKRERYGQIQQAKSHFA
Sequence of ALX1 (Homo sapiens, UniProt Q15699 118-204, L144V) (Q15699 118-204 L144V): as the sequence (Q15699 118-204 L144R) above, with R27V counted along it
Sequence of SHOX (Homo sapiens, UniProt O15266 103-189, R173C) (O15266 103-189 R173C): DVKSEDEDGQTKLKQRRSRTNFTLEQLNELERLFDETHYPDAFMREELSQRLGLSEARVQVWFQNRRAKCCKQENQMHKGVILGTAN
Sequence of HOXB4 (Homo sapiens, UniProt P17483 148-234) (P17483 148-234): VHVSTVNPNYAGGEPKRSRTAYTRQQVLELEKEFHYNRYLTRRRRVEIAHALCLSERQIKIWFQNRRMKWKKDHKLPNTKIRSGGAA
Sequence of HESX1 (Homo sapiens, UniProt Q9UBX0 95-180, R109Q) (Q9UBX0 95-180 R109Q): as the sequence (Q9UBX0 95-180) above, with R15Q counted along it
Sequence of ALX3 (Homo sapiens, UniProt O95076 139-225) (O95076 139-225): as the sequence (O95076 139-225 N203S) above, with S65N counted along it
Sequence of HOXB4 (Homo sapiens, UniProt P17483 148-234, V174I) (P17483 148-234 V174I): as the sequence (P17483 148-234) above, with V27I counted along it
Sequence of HOXA4 (Q00056 201-287 R217L): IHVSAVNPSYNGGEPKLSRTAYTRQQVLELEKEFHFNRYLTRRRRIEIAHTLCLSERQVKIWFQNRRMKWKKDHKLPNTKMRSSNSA
Sequence of SHOX (Homo sapiens, UniProt O15266 103-189) (O15266 103-189): as the sequence (O15266 103-189 R173C) above, with C71R counted along it
Sequence of ALX3 (Homo sapiens, UniProt O95076 139-225, N203Q) (O95076 139-225 N203Q): as the sequence (O95076 139-225 N203S) above, with S65Q counted along it
Sequence of ALX3 (Homo sapiens, UniProt O95076 139-225, L168V) (O95076 139-225 L168V): as the sequence (O95076 139-225 N203S) above, with L30V, S65N counted along it
Sequence of HESX1 (Homo sapiens, UniProt Q9UBX0 95-180, F115L) (Q9UBX0 95-180 F115L): as the sequence (Q9UBX0 95-180) above, with F21L counted along it
Sequence of HESX1 (Homo sapiens, UniProt Q9UBX0 95-180, R165K) (Q9UBX0 95-180 R165K): as the sequence (Q9UBX0 95-180) above, with R71K counted along it

With CCAGGTCC, the binding signal with HESX1 [1] is 6.37 upbm affinity estimate (log intensity, higher = more binding, comparable within an allelic series); in the experiment with HOXB4 [2], 7.71 upbm affinity estimate (log intensity, higher = more binding, comparable within an allelic series); with HESX1 [3], 6.39 upbm affinity estimate (log intensity, higher = more binding, comparable within an allelic series); with HOXB4 [4] it was 7.79 upbm affinity estimate (log intensity, higher = more binding, comparable within an allelic series); in the experiment with PROP1 [5], 6.63 upbm affinity estimate (log intensity, higher = more binding, comparable within an allelic series); with HESX1 [6], 6.29 upbm affinity estimate (log intensity, higher = more binding, comparable within an allelic series). Also, the binding signal in the experiment with PROP1 [7] was 6.65 upbm affinity estimate (log intensity, higher = more binding, comparable within an allelic series); in the experiment with HESX1 [8], 6.38 upbm affinity estimate (log intensity, higher = more binding, comparable within an allelic series); in the experiment with PROP1 [9], 6.38 upbm affinity estimate (log intensity, higher = more binding, comparable within an allelic series); in the experiment with HESX1 [10], 6.42 upbm affinity estimate (log intensity, higher = more binding, comparable within an allelic series).

As to GGCAGGCC, the binding signal with HESX1 [1] is 6.38 upbm affinity estimate (log intensity, higher = more binding, comparable within an allelic series); in the experiment with HOXB4 [2] it was 7.41 upbm affinity estimate (log intensity, higher = more binding, comparable within an allelic series); with HESX1 [3], 6.43 upbm affinity estimate (log intensity, higher = more binding, comparable within an allelic series); with HOXB4 [4] it was 7.33 upbm affinity estimate (log intensity, higher = more binding, comparable within an allelic series); with ALX1 [11], 6.33 upbm affinity estimate (log intensity, higher = more binding, comparable within an allelic series); with ALX1 [12], 6.11 upbm affinity estimate (log intensity, higher = more binding, comparable within an allelic series). The binding signal with HESX1 [6] was 6.29 upbm affinity estimate (log intensity, higher = more binding, comparable within an allelic series); in the experiment with HESX1 [8] it was 6.43 upbm affinity estimate (log intensity, higher = more binding, comparable within an allelic series); with HESX1 [10], 6.33 upbm affinity estimate (log intensity, higher = more binding, comparable within an allelic series).

In the case of TAATTAGA, the binding signal with HESX1 [1] is 13.5 upbm affinity estimate (log intensity, higher = more binding, comparable within an allelic series); with HOXB4 [2] it was 13.5 upbm affinity estimate (log intensity, higher = more binding, comparable within an allelic series); with SHOX [13], 13.1 upbm affinity estimate (log intensity, higher = more binding, comparable within an allelic series); in the experiment with HESX1 [3], 13.5 upbm affinity estimate (log intensity, higher = more binding, comparable within an allelic series); with HOXA4, 12.5 upbm affinity estimate (log intensity, higher = more binding, comparable within an allelic series); in the experiment with HOXB4 [4], 14.2 upbm affinity estimate (log intensity, higher = more binding, comparable within an allelic series). For the same sequence, the binding signal is 12.3 upbm affinity estimate (log intensity, higher = more binding, comparable within an allelic series) with ALX1 [11]; 8.56 upbm affinity estimate (log intensity, higher = more binding, comparable within an allelic series) with ALX3 [14]; 10.5 upbm affinity estimate (log intensity, higher = more binding, comparable within an allelic series) in the experiment with SHOX [15]; 12 upbm affinity estimate (log intensity, higher = more binding, comparable within an allelic series) with ALX1 [12]; 12.9 upbm affinity estimate (log intensity, higher = more binding, comparable within an allelic series) with ALX3 [16]; 12.2 upbm affinity estimate (log intensity, higher = more binding, comparable within an allelic series) with PROP1 [5]. In addition, the binding signal with HESX1 [6] is 10 upbm affinity estimate (log intensity, higher = more binding, comparable within an allelic series); with PROP1 [7], 12.2 upbm affinity estimate (log intensity, higher = more binding, comparable within an allelic series); with ALX3 [17], 11.3 upbm affinity estimate (log intensity, higher = more binding, comparable within an allelic series); with HESX1 [8] it was 12.1 upbm affinity estimate (log intensity, higher = more binding, comparable within an allelic series); with ALX3 [18] it was 10.9 upbm affinity estimate (log intensity, higher = more binding, comparable within an allelic series); with PROP1 [9] it was 8.08 upbm affinity estimate (log intensity, higher = more binding, comparable within an allelic series). Further, the binding signal in the experiment with HESX1 [10] is 8.35 upbm affinity estimate (log intensity, higher = more binding, comparable within an allelic series); with ALX3 [19] it was 8.71 upbm affinity estimate (log intensity, higher = more binding, comparable within an allelic series).

Take GTAATTGA: the binding signal in the experiment with HESX1 [1] was 12.5 upbm affinity estimate (log intensity, higher = more binding, comparable within an allelic series); in the experiment with HOXB4 [2], 13.1 upbm affinity estimate (log intensity, higher = more binding, comparable within an allelic series); in the experiment with SHOX [13], 11.9 upbm affinity estimate (log intensity, higher = more binding, comparable within an allelic series); with HESX1 [3] it was 12.6 upbm affinity estimate (log intensity, higher = more binding, comparable within an allelic series); in the experiment with HOXA4, 12 upbm affinity estimate (log intensity, higher = more binding, comparable within an allelic series); with HOXB4 [4] it was 13.8 upbm affinity estimate (log intensity, higher = more binding, comparable within an allelic series). Further, the binding signal with ALX1 [11] was 11.7 upbm affinity estimate (log intensity, higher = more binding, comparable within an allelic series); with ALX3 [14], 8.3 upbm affinity estimate (log intensity, higher = more binding, comparable within an allelic series); with SHOX [15], 9.41 upbm affinity estimate (log intensity, higher = more binding, comparable within an allelic series); in the experiment with ALX1 [12] it was 11.2 upbm affinity estimate (log intensity, higher = more binding, comparable within an allelic series); in the experiment with ALX3 [16], 12.4 upbm affinity estimate (log intensity, higher = more binding, comparable within an allelic series); with PROP1 [5], 11.3 upbm affinity estimate (log intensity, higher = more binding, comparable within an allelic series). Further, the binding signal was 8.99 upbm affinity estimate (log intensity, higher = more binding, comparable within an allelic series) with HESX1 [6]; 11.5 upbm affinity estimate (log intensity, higher = more binding, comparable within an allelic series) with PROP1 [7]; 10.4 upbm affinity estimate (log intensity, higher = more binding, comparable within an allelic series) with ALX3 [17]; 11 upbm affinity estimate (log intensity, higher = more binding, comparable within an allelic series) with HESX1 [8]; 9.76 upbm affinity estimate (log intensity, higher = more binding, comparable within an allelic series) with ALX3 [18]; 7.49 upbm affinity estimate (log intensity, higher = more binding, comparable within an allelic series) with PROP1 [9]. The binding signal with HESX1 [10] was 7.6 upbm affinity estimate (log intensity, higher = more binding, comparable within an allelic series); with ALX3 [19] it was 8.44 upbm affinity estimate (log intensity, higher = more binding, comparable within an allelic series).

Regarding CAATTACC, the binding signal in the experiment with HESX1 [1] was 12.7 upbm affinity estimate (log intensity, higher = more binding, comparable within an allelic series); with HOXB4 [2], 13 upbm affinity estimate (log intensity, higher = more binding, comparable within an allelic series); with SHOX [13] it was 11.8 upbm affinity estimate (log intensity, higher = more binding, comparable within an allelic series); in the experiment with HESX1 [3], 12.6 upbm affinity estimate (log intensity, higher = more binding, comparable within an allelic series); with HOXA4 it was 11.9 upbm affinity estimate (log intensity, higher = more binding, comparable within an allelic series); with HOXB4 [4], 13.7 upbm affinity estimate (log intensity, higher = more binding, comparable within an allelic series). The binding signal with ALX1 [11] was 11.6 upbm affinity estimate (log intensity, higher = more binding, comparable within an allelic series); with ALX3 [14], 8.27 upbm affinity estimate (log intensity, higher = more binding, comparable within an allelic series); with SHOX [15], 9.24 upbm affinity estimate (log intensity, higher = more binding, comparable within an allelic series); with ALX1 [12], 11.3 upbm affinity estimate (log intensity, higher = more binding, comparable within an allelic series); with ALX3 [16], 12.4 upbm affinity estimate (log intensity, higher = more binding, comparable within an allelic series); with PROP1 [5] it was 11.3 upbm affinity estimate (log intensity, higher = more binding, comparable within an allelic series). For the same sequence, the binding signal was 8.97 upbm affinity estimate (log intensity, higher = more binding, comparable within an allelic series) with HESX1 [6]; 11.5 upbm affinity estimate (log intensity, higher = more binding, comparable within an allelic series) with PROP1 [7]; 10.3 upbm affinity estimate (log intensity, higher = more binding, comparable within an allelic series) in the experiment with ALX3 [17]; 10.9 upbm affinity estimate (log intensity, higher = more binding, comparable within an allelic series) with HESX1 [8]; 9.72 upbm affinity estimate (log intensity, higher = more binding, comparable within an allelic series) in the experiment with ALX3 [18]; 7.4 upbm affinity estimate (log intensity, higher = more binding, comparable within an allelic series) in the experiment with PROP1 [9]. For the same sequence, the binding signal with HESX1 [10] was 7.62 upbm affinity estimate (log intensity, higher = more binding, comparable within an allelic series); with ALX3 [19] it was 8.36 upbm affinity estimate (log intensity, higher = more binding, comparable within an allelic series).
